From paper PMC7819943, “Rice protein-binding microarrays: a tool to detect cis-acting elements near promoter regions in rice”
In all, about 39,000 sequences were measured (“fluorescence intensity (a.u.)”: median about 4,300, highest 2% from about 39,000 on). Many of the other results were omitted from the sample, so the highest values are more common in it than they were.

Each sequence was assayed against T1, OsSMF1 (Oryza sativa, UniProt Q6ZLB0 1-436) (assay: protein-binding microarray (RPBM); PBS, 2% BSA, 51.3 ng/ul salmon testes DNA, 50 uM zinc acetate, 200 nM TF, 25 C, 1 h; high values mean tight binding). Conditions: protein: recombinant; tags: N-terminal polyhistidine and DsRed monomer fusion (pET32a); chain copies: 2; label: CyDye5-dUTP incorporated in the synthesized complementary strand; 3' TTTTT single-stranded linker to array surface; dsDNA, one strand shown.
T1 sequence: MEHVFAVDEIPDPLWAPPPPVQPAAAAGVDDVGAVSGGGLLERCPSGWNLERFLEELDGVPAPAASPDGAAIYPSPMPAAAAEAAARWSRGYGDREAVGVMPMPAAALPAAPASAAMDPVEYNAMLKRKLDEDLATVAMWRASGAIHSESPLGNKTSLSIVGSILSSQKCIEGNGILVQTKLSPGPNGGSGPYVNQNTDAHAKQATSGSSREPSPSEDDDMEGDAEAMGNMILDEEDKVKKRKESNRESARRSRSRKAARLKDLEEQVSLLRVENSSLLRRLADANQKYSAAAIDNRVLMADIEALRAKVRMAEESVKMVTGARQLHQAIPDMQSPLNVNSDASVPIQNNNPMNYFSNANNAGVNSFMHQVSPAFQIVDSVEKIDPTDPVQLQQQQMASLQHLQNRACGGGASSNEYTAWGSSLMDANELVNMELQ
Summary of the method: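 The binding signal for each feature is its fluorescence intensity in arbitrary units. An Axon 4000B scanner was used to read a custom Agilent array that had been made double-stranded with Cy5-dUTP primer extension, blocked with 2% BSA, incubated at 25 °C for 1 h with 200 nM protein in PBS, 2% BSA, salmon testes DNA and 50 µM zinc acetate, and washed. The protein was an N-terminal polyhistidine–DsRed transcription factor fusion from E. coli BL21-CodonPlus, purified on Ni–NTA.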

| Sequence | binding signal |
| --- | --- |
| TGTGCCCTCTCCGTTCGATCCAGGAAAATGATAGTGTGATCGGAGTCACCTAGTGCAG | 50200 fluorescence intensity (a.u.) |
| GGCGGAGAGGGTATGGACAACAGCGCCGAGGTGGCGTGGCCGGAGTCACCTAGTGCAG | 5480 fluorescence intensity (a.u.) |
| CCGTCACGGATGACACTTATCTGTGACGGGCTATAGTTGACGGAGTCACCTAGTGCAG | 4260 fluorescence intensity (a.u.) |
| TTGCCGGTACTTTGGTACGTCATCCGTGTATAAGTCGGTTCGGAGTCACCTAGTGCAG | 5840 fluorescence intensity (a.u.) |
| GCTCCTCACCCGCCGTGAACCCAACCCACATCCGCTGACGCGGAGTCACCTAGTGCAG | 3300 fluorescence intensity (a.u.) |
| ATGCCACATAAACCCTACGTCAATGCCACGTGGGACAAAGCGGAGTCACCTAGTGCAG | 22600 fluorescence intensity (a.u.) |
| CAACCATGGCGTCATCCTCTTCCTCCTCCTCCTCCTCCTCCGGAGTCACCTAGTGCAG | 5800 fluorescence intensity (a.u.) |
| CACGTGTACAAGGGCAAAGCGCAACACCGACCCGAGTCCACGGAGTCACCTAGTGCAG | 39300 fluorescence intensity (a.u.) |
| TCGAGCCCCTCTCCCTCCGCGAGCCGTGTGCAGCGGGCGACGGAGTCACCTAGTGCAG | 3430 fluorescence intensity (a.u.) |
| TCTTCCTCAAAGTAAAATAGAAGCTAGGGCTAAGAGCCCACGGAGTCACCTAGTGCAG | 65100 fluorescence intensity (a.u.) |
| AACCAACGGTCGCTGTTACGCCACGTCACCTCACCGACGCCGGAGTCACCTAGTGCAG | 39200 fluorescence intensity (a.u.) |
| TGCAACCACCACCACCACGTCCCAAACTCGCACGTTTCTCCGGAGTCACCTAGTGCAG | 4090 fluorescence intensity (a.u.) |
| TGCTGACTATGATGCCACGTCAGCGAAACCACCCATATATCGGAGTCACCTAGTGCAG | 23000 fluorescence intensity (a.u.) |
| TCGTGCTACAGATCTATAGCACACTACTCTTCTCTCTCTTCGGAGTCACCTAGTGCAG | 3370 fluorescence intensity (a.u.) |
| TCTGGTCTTTCCGCGTGTCGACGACCACGGTGGCGGTGCACGGAGTCACCTAGTGCAG | 3540 fluorescence intensity (a.u.) |
| GAGAGCTCCCTTTTCGTACCACCTCGCCGCGTCGGCTGCTCGGAGTCACCTAGTGCAG | 4870 fluorescence intensity (a.u.) |
| TATAATGTTTGGGTGCGTTTAATTCTATTTGAATTACACTCGGAGTCACCTAGTGCAG | 48000 fluorescence intensity (a.u.) |
| TTAGTATTTAAAATTTAAAAGCAAAGTCATTCTCCTTCTACGGAGTCACCTAGTGCAG | 8610 fluorescence intensity (a.u.) |
| GAGAGGAGGAAGACAGAGAGGAGAGATGAGATAGGATCAACGGAGTCACCTAGTGCAG | 46200 fluorescence intensity (a.u.) |
| ACCTCTGGTAGCAGCAGCAGCTCGCACGCAGCTCATCGTGCGGAGTCACCTAGTGCAG | 40700 fluorescence intensity (a.u.) |
| ATTGATGTGAAGAACAAATAGTCAATATTATTCTGTATATCGGAGTCACCTAGTGCAG | 16900 fluorescence intensity (a.u.) |

| Sequence | binding signal |
| --- | --- |
| TCATCATCAAGACTGAGTCACTGACACGTGTGCACCTATGCGGAGTCACCTAGTGCAG | 27900 fluorescence intensity (a.u.) |
| GCACATGACTGTGCAAACGCTGTTCCTGATCTGAGTAAGACGGAGTCACCTAGTGCAG | 4170 fluorescence intensity (a.u.) |
| TTATGGACTGATATGGGCCGTTGGATTGGTTTCGGTTTTGCGGAGTCACCTAGTGCAG | 5480 fluorescence intensity (a.u.) |
| GTAGCGGCTGCGGCGCTCCAGCTCCTCGGAGGCCCGGTCCCGGAGTCACCTAGTGCAG | 3790 fluorescence intensity (a.u.) |
| CCTTTTCAATGTTCTTGTCATCACTGCTCGTGTCACCCGTCGGAGTCACCTAGTGCAG | 5650 fluorescence intensity (a.u.) |
| CGGAGACGGGAGGCGAGGCGAGCGGCGCCGCGGAACGGGACGGAGTCACCTAGTGCAG | 18600 fluorescence intensity (a.u.) |
| CCGTCGCCGGCGGCGGATCGGCCCCACATCACCTCGGCCTCGGAGTCACCTAGTGCAG | 3250 fluorescence intensity (a.u.) |
| GAAGGCGGCGGGGTGGCGAAGTGGCGAGGAGGAGACGGGGCGGAGTCACCTAGTGCAG | 4910 fluorescence intensity (a.u.) |
| ACACAGATCTGCAACCAAAACAAATGCAACACTAAACACCCGGAGTCACCTAGTGCAG | 26100 fluorescence intensity (a.u.) |
| GAGTTTAATTAATTAATTTCTTAAAATTGATGTCATCACACGGAGTCACCTAGTGCAG | 3140 fluorescence intensity (a.u.) |
| TATGGAGTGAAATGTCAGACTCCAAATGACTTATATGATGCGGAGTCACCTAGTGCAG | 64100 fluorescence intensity (a.u.) |
| TGCACGCACAGCCATCCACAAGCCATGAGCCGGCGCGAGACGGAGTCACCTAGTGCAG | 3640 fluorescence intensity (a.u.) |
| ATTTGGGATGTCTTTATCTCATCCAATTAATCCACGGATACGGAGTCACCTAGTGCAG | 49200 fluorescence intensity (a.u.) |
| GGTGTGAGTGTGATGTTGCTCGTGTAATGATGCGTGTGCGCGGAGTCACCTAGTGCAG | 5000 fluorescence intensity (a.u.) |
| CCATTCCCAAAAGCAAAGCGAACCTAAGCTCGCTTCGTCTCGGAGTCACCTAGTGCAG | 21000 fluorescence intensity (a.u.) |
| AGGAAGGAAGGAAGCAAAATGCTGACGTGTACATAAACCGCGGAGTCACCTAGTGCAG | 16000 fluorescence intensity (a.u.) |
| GAGTTACCACGAGATGACACGTAGGATAAAGAGCTTTGAACGGAGTCACCTAGTGCAG | 8600 fluorescence intensity (a.u.) |
| AGATGGGAAATAAAGGGTGGTGACATGGCACACTGACATGCGGAGTCACCTAGTGCAG | 10800 fluorescence intensity (a.u.) |
| AAGATCTGTATGCCTCATGAGGGTTGGTGTGTAATACTCCCGGAGTCACCTAGTGCAG | 3890 fluorescence intensity (a.u.) |
| ATCTTAAGCTCCTCATTTCATCTATGATTGGCTTGCTTTACGGAGTCACCTAGTGCAG | 3180 fluorescence intensity (a.u.) |
| GAACGGAACGCAACGTGCGGAGAGAGAGCGAGAGAGAAGCCGGAGTCACCTAGTGCAG | 30600 fluorescence intensity (a.u.) |
